{"source": "the supplement of paper PMC12024424", "note": "Structures can show the parent of a compound that is named as a salt."}
{"tested_on": "Staphylococcus aureus Sa2 (MRSA, cystic fibrosis isolate)", "assay": "growth reduction vs untreated control (viable cell count); higher = stronger antibacterial activity; extreme values may be limits of the assay", "conditions": "0.1 mM; 24 h", "description": "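Single-dose screen of the MedChem Express Drug Repurposing Library (0.1 mM, 1% DMSO) against planktonic MRSA S. aureus Sa2 (CF isolate) in TSB in 96-well plates, 37 °C aerobic, 24 h. Assays were run in triplicate and repeated twice.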", "units": {"growth reduction": "%"}}
{"compound": "CC(C)(C)C(=O)Oc1ccc(S(=O)(=O)Nc2ccccc2C(=O)NCC(=O)O)cc1", "note": "[Sivelestat (sodium)]", "growth reduction": 93}
{"compound": "Clc1ccc(CO/N=C(\\Cn2ccnc2)c2ccc(Cl)cc2Cl)c(Cl)c1", "note": "[Oxiconazole nitrate]", "growth reduction": 100}
{"compound": "CO[C@@H](Cc1ccc(OCCc2nc(-c3ccccc3)oc2C)c2ccsc12)C(=O)O", "note": "[Aleglitazar]", "growth reduction": 90}
{"compound": "CCN(CC)CCOc1ccc(C(=C(Cl)c2ccccc2)c2ccccc2)cc1", "note": "[Clomiphene (citrate)]", "growth reduction": 100}
{"compound": "CCCCCCCCCCCCN1CCCCCC1=O", "note": "[Laurocapram]", "growth reduction": 100}
{"compound": "COc1cccc(Nc2ncnn3ccc(CN4CC[C@@H](N)[C@H](O)C4)c23)c1", "growth reduction": 94}
{"compound": "COc1cccc(-c2ccc(NC(=O)C3=C(C(=O)O)CCC3)c(F)c2)c1", "note": "[Vidofludimus]", "growth reduction": 99}
{"compound": "CN(C)CCOc1ccc(/C(=C(/CCCl)c2ccccc2)c2ccccc2)cc1", "note": "[Toremifene (citrate)]", "growth reduction": 100}
{"compound": "Cc1nc2c([nH]1)-c1ccccc1N(C(=O)c1ccc(NC(=O)c3ccccc3-c3ccccc3)cc1)CC2", "note": "[Conivaptan (hydrochloride)]", "growth reduction": 100}
{"compound": "O=C(O)c1ccc2c(c1)CCCC(c1ccc(Cl)cc1Cl)=C2c1ccc(O[C@H]2CCN(CCCF)C2)cc1", "growth reduction": 100}
{"compound": "CCCCCCCOc1ccc(CCC(N)(CO)CO)cc1C(F)(F)F", "note": "[Amiselimod (hydrochloride)]", "growth reduction": 100}
{"compound": "Cc1cc(Nc2ncc(Cl)c(Nc3ccccc3S(=O)(=O)C(C)C)n2)c(OC(C)C)cc1C1CCNCC1", "note": "[Ceritinib]", "growth reduction": 100}
{"compound": "CC[C@H]1[C@@H](O)[C@@H]2[C@H](CC[C@]3(C)[C@@H]([C@H](C)CCC(=O)O)CC[C@@H]23)[C@@]2(C)CC[C@@H](O)C[C@@H]12", "note": "[Obeticholic acid]", "growth reduction": 98}
{"compound": "CC(C)(C)c1cc(C(C)(C)C)c(NC(=O)c2c[nH]c3ccccc3c2=O)cc1O", "note": "[Ivacaftor]", "growth reduction": 99}
{"compound": "CCCCN(CCCC)C(=O)CN1C[C@H](c2ccc3c(c2)OCO3)[C@@H](C(=O)O)[C@@H]1c1ccc(OC)cc1", "note": "[Atrasentan (hydrochloride)]", "growth reduction": 98}
{"compound": "CCOC(=O)N1CCC(=C2c3ccc(Cl)cc3CCc3cccnc32)CC1", "note": "[Loratadine]", "growth reduction": 100}
{"compound": "Clc1ccc(C(c2ccccc2Cl)C(Cl)Cl)cc1", "note": "(stereo not given) [Mitotane]", "growth reduction": 100}
{"compound": "C=C[C@@](C)(/C=C/c1ccc(O)cc1)CCC=C(C)C", "note": "[Bakuchiol]", "growth reduction": 100}
{"compound": "c1cn2cc(-c3ccc4cn[nH]c4c3)nc(Nc3ccc(N4CCOCC4)cc3)c2n1", "note": "[Entospletinib]", "growth reduction": 96}
{"compound": "O=C(NCC12CC3CC(CC(C3)C1)C2)c1cc(CCCNCCCO)ccc1Cl", "note": "[AZD9056 (hydrochloride)]", "growth reduction": 100}
{"compound": "CN1CCCN=C1/C=C/c1cccs1", "note": "[Pyrantel (pamoate)]", "growth reduction": 96}
{"compound": "CCCCCCCCCCCCCCCCOP(=O)([O-])OCC[N+](C)(C)C", "note": "[Miltefosine]", "growth reduction": 100}
{"compound": "N[C@@H]1CC[C@@H](c2ccc(Cl)c(Cl)c2)c2ccccc21", "note": "[Dasotraline (hydrochloride)]", "growth reduction": 100}
{"compound": "CC(C)OC(=O)CCC/C=C\\C[C@@H]1[C@@H](/C=C/[C@@H](O)COc2cccc(C(F)(F)F)c2)[C@H](O)C[C@@H]1O", "note": "[Travoprost]", "growth reduction": 100}
{"compound": "CCc1cc(-c2noc(-c3cc(OC)nc(C4CCCC4)c3)n2)cc(C)c1OC[C@@H](O)CO", "note": "[Cenerimod]", "growth reduction": 100}
{"compound": "CCCCCNC(=N)N/N=C/c1c[nH]c2ccc(OC)cc12", "note": "[Tegaserod (maleate)]", "growth reduction": 100}
{"compound": "O=C(NC1CCN(CCCCC2(C(=O)NCC(F)(F)F)c3ccccc3-c3ccccc32)CC1)c1ccccc1-c1ccc(C(F)(F)F)cc1", "note": "[Lomitapide]", "growth reduction": 100}
{"compound": "CCCCc1oc2ccc(NS(C)(=O)=O)cc2c1C(=O)c1ccc(OCCCN(CCCC)CCCC)cc1", "note": "[Dronedarone]", "growth reduction": 100}
{"compound": "Cc1ccc(Sc2ccccc2N2CCNCC2)c(C)c1", "note": "[Vortioxetine (hydrobromide)]", "growth reduction": 100}
{"compound": "CNCc1ccc(C)c(NC(=O)c2ccc(Nc3nc(-c4ccccc4)c4ccccc4n3)cc2)c1", "growth reduction": 100}
{"compound": "OCCN1CCN(CC/C=C2/c3ccccc3Sc3ccc(C(F)(F)F)cc32)CC1", "note": "[Flupentixol dihydrochloride]", "growth reduction": 100}
{"compound": "COc1cccc2c1C(=O)c1c(O)c3c(c(O)c1C2=O)C[C@@](O)(C(=O)CO)C[C@@H]3O[C@H]1C[C@H](N)[C@@H](O)[C@H](C)O1", "note": "[Epirubicin (hydrochloride)]", "growth reduction": 100}
{"compound": "CCc1oc2ccccc2c1C(=O)c1cc(Br)c(O)c(Br)c1", "note": "[Benzbromarone]", "growth reduction": 100}
{"compound": "O=C(O)C[C@H]1CCc2c1[nH]c1ccc(OCc3ccc(C4CCCC4)c(C(F)(F)F)c3)cc21", "note": "[Etrasimod]", "growth reduction": 100}
{"compound": "Nc1ccc2cc3ccc(N)cc3nc2c1", "note": "[Proflavine (hemisulfate)]", "growth reduction": 100}
{"compound": "C=CC(=O)Nc1cc(Nc2nccc(-c3cn(C4CC4)c4ccccc34)n2)c(OC)cc1N(C)CCN(C)C", "note": "[Almonertinib (hydrochloride)]", "growth reduction": 100}
{"compound": "CCC(c1ccccc1)c1c(O)c2ccccc2oc1=O", "note": "(stereo not given) [Phenprocoumon]", "growth reduction": 95}
{"compound": "Oc1c(Cl)cc(Cl)cc1Sc1cc(Cl)cc(Cl)c1O", "note": "[Bithionol]", "growth reduction": 100}
{"compound": "CS(=O)(=O)c1ccc([C@@H](O)[C@@H](CF)NC(=O)C(Cl)Cl)cc1", "note": "[Florfenicol]", "growth reduction": 100}
{"compound": "Cc1ccc2c(=O)c3cccc(CC(=O)O)c3oc2c1C", "note": "[Vadimezan]", "growth reduction": 100}
